# Screening data deposited in PubChem by several laboratories.
# In the library only some 2.3% were active in any assay of this set; here they are far more common.
# FAS-TE inh – inhibitors of human fatty acid synthase thioesterase domain | P49327 | recombinant FAS-TE, OMFH fluorogenic substrate, fluorescence endpoint | inhibition, % at 15 µM | hit rate 0.67% among 360,000 | AID 602261;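 active means compounds whose normalised, plate-corrected inhibition of enzyme fluorescence in the single-dose primary screen is 50% or more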;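 further: 0% = DMSO with enzyme and 100% = substrate without enzyme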
# aDG glyco act – alpha-DG glycosylation activation; Pro5-aDG cells, alpha-DG glycosylation AlphaScreen (IIH6); 0% Pro5, 100% B10-LARGE cell signal; hit rate 0.22% among 360,000; activation, % at 10 µM;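 active means activation of at least 8% versus controls, or a plate z-score of at least 8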;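 further: Pro5 are CHO cells carrying HIG-tagged alpha-DG that lacks glycosylation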
# m-calpain inh – blocks pig calpain II enzyme activity; purified calpain II, fluorogenic peptide substrate, 30 min; inhibition, % at 16 µM; hit rate 0.37% among 220,000;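 active means inhibition above about 50%, limit read from the data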
# TAG inh – inhibitors of triacylglycerol accumulation; H9c2 cells, Nile Red lipid (TAG) fluorescence; cells loaded with 200 µM oleic acid; inhibition, % at 12.5 µM; hit rate 0.66% among 230,000;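 active means pattern-corrected inhibition of lipid staining of at least 50% with the nuclear-stain viability signal not falling by more than 50%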;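 further: 0% = DMSO wells and 100% = triacsin C control wells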
# Cardio protect – myocardial damage modulation in H9c2 cells; H9c2 cardiomyocytes, H2O2 injury protection, ATPLite, 2 h; protection from H2O2 cell death, % at 20 µM; hit rate 0.63% among 360,000; AID 588492;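 active means compounds giving at least 50% protection of heart cells from peroxide-induced death in the single-dose screen, raw or plate-pattern-corrected value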;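 further: 0% = DMSO wells with peroxide and 100% = DMSO wells without peroxide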
# beta cell repl – MIN6 beta-cell proliferation induction. proliferation, % at 10 µM. MIN6 cells proliferation, ATPlite luminescence, 48 h; cells starved in 0.2% serum; 100% = growth in 10% serum. hit rate 0.29% among 330,000;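 active means compounds whose signal lies at least 3.5 SD above the mean of all wells on their plate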;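 further: 0% = DMSO-treated cells in low-serum medium and 100% = 10% serum control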
# The depositor's hits bear a star; x = not tested or not shown.
SMILES,FAS-TE inh,aDG glyco act,m-calpain inh,TAG inh,Cardio protect,beta cell repl
COC(=O)C1(C)NC(c2cccc(C)c2)C2C(=O)N(c3ccc(F)cc3)C(=O)C21 (centres undefined),-0.6,0.1,x,10.0,-3.7,-1.5
NC(=O)c1nsc(C(=O)N(Cc2ccco2)C(C(=O)NCc2ccccc2)c2ccc(O)cc2)c1N (centres undefined),-1.8,-0.1,x,x,57.6*,0.0
Cc1ccc(C(=O)NNC(=S)NC(=O)c2ccc(Cl)cc2Cl)cc1,-4.3,0.4,-24.4,x,54.5*,-2.2
O=[N+]([O-])c1ccc(S(=O)(=O)NN=CCCc2ccccc2)cc1,45.3,1.1,x,6.0,-4.2,x
COc1ccc(NC(=O)c2ccc(=O)oc2)cc1,-1.2,-0.1,52.0*,x,-0.7,-1.3
COc1ccc(-c2cnc3c(NC(C)=O)cc(-c4cccc(C(=O)N(C)C)c4)cn23)cc1OC,-4.7,0.1,x,-0.3,44.9,x
COc1ccccc1C(C)NC(=O)c1ccc(NC(=O)CC2SC(N3CCCC3)=NC2=O)cc1 (centres undefined),-7.8,0.6,x,15.9,-4.0,-3.0
O=C(COc1ccccc1[N+](=O)[O-])Nc1ccc(N2CCN(C(=O)c3cccs3)CC2)cc1,16.2,0.4,6.9,-54.0,65.9*,-4.1
C[C@H](NC(=O)C[C@@H]1CC[C@H]2[C@@H](COC[C@H](O)CN2Cc2ccc(C(F)(F)F)cc2)O1)c1ccccc1,x,1.8,x,x,x,x
COc1ccc(NC(=S)N2CCC3CC2c2c(Cl)cccc23)c(OC)c1 (centres undefined),9.2,0.1,x,-24.2,-2.1,x
CC(OC(=O)CCc1nc2ccccc2c(=O)[nH]1)C(=O)NC1CCCC1 (centres undefined),-8.3,-0.3,-15.7,11.4,54.9*,0.7
CCOC(=O)C1C(=O)NC(SCC(=O)OC)=C(C#N)C1c1ccccc1OCC (centres undefined),-7.1,0.1,-10.2,x,72.0*,-1.6
CCCCC(=O)NC(c1cccc([N+](=O)[O-])c1)c1ccc2cccnc2c1O (centres undefined),12.3,-0.3,x,76.2*,39.3,x
COc1ccc(-c2cc(NC=O)c3ncc(-c4ccc(C(C)=O)cc4)n3c2)cc1OC,1.5,-0.3,x,23.9,47.4,x
O=C(NCc1ccc(Cl)cc1)c1ccc2ccccc2n1,23.2,0.0,x,x,-10.8,-3.4
O=C(NNC(=O)C(c1ccccc1)c1ccccc1)c1ccccn1,-1.7,2.9,-0.4,x,50.6*,-5.5
CCOC(=O)C1=CCN(S(=O)(=O)c2ccccc2C)C1c1cccc(C)c1 (centres undefined),16.1,-0.1,x,x,-0.8,x
O=C(Nc1nnc([C@@H]2C[C@H](O)[C@@H](CO)O2)s1)Nc1ccc(F)cc1F,-8.2,-0.1,x,-1.4,4.6,x
CCOCCOC(=O)c1[nH]c2c(c1C)C(=O)CC(c1cc(OC)c(OC)c(OC)c1)C2 (centres undefined),-1.2,0.6,x,x,-16.3,-0.2
CC(C)C[C@@H](CNCC(=O)[C@H](Cc1ccccc1)NC(=O)c1[nH]cnc1C(=O)N[C@@H](C)CN)NC(=O)c1nc[nH]c1C(=O)N[C@@H](C)C(=O)O,-6.3,-0.1,x,0.3,-0.9,x
Cc1ccc(S(=O)(=O)N2C[C@H]3[C@H]4C(=O)N(C)C(=O)[C@H]4CC(=O)[C@H]3[C@@H]2c2ccccc2Cl)cc1,-0.6,0.2,x,x,3.1,x
O=C(Nc1ccc(S(=O)(=O)N2CCOCC2)cc1)c1ccc2c(c1)S(=O)(=O)c1ccccc1C2=O,-3.7,0.2,-62.1,17.1,-7.7,0.8
COc1ccc(NC(=S)N2CCN(CCN3C(=O)c4cccc5cccc(c45)C3=O)CC2)cc1,-2.8,-0.1,50.8*,-1.9,0.2,2.3
O=C(CSc1ccc2ccccc2n1)N/N=C/c1ccccc1O,9.5,0.1,x,x,55.0*,-3.2
CCC(=O)N1CCN(c2ccc(NC(=O)c3cc4ccccc4o3)cc2Cl)CC1,7.9,-0.5,8.6,46.3,53.0*,1.0
SMILES,FAS-TE inh,aDG glyco act,m-calpain inh,TAG inh,Cardio protect,beta cell repl
COc1ccc(NC(=O)CCc2nc3ccccc3c(=O)[nH]2)cc1S(=O)(=O)N1CCCCC1,1.8,0.2,x,-7.9,92.6*,0.0
CCNC(=O)C1(C)CCCN(Cc2ccc(-c3ccccc3)o2)C1 (centres undefined),-1.9,-0.2,x,-6.8,-2.0,x
COc1cccc(CCNC(=O)c2cc(COc3c(F)cccc3F)on2)c1,12.2,-0.4,x,x,-1.3,-4.2
CCN(Cc1ccncc1)C(=O)c1cc(COc2c(C)cccc2C)on1,1.6,0.1,x,5.9,0.3,5.5
Cc1ccc2c(c1)CCCN2C(=O)c1ccc2c(c1)OCO2,-0.3,0.4,50.2*,x,-3.7,-0.8
O=C(CN(Cc1ccccc1)C(=O)c1csnn1)NCCc1ccccc1,-2.4,0.2,x,x,0.8,-0.8
O=C(NNC(=O)c1cc2cc(Br)ccc2oc1=O)c1ccc(O)cc1O,3.6,0.6,-28.7,-14.6,76.8*,-4.1
CCCCNC1=CC(=O)C(=O)c2ccccc21,-5.3,6.9*,-16.1,23.6,-26.2,-5.2
O=S(=O)(c1ccccc1)N1CCN(c2nc(-c3cccnc3)nc3ccccc23)CC1,23.7,-0.4,x,36.5,57.9*,-2.2
O=[N+]([O-])c1ccc(NCc2ccc(Cl)cc2)nc1,33.5,1.0,79.6*,-29.7,-3.2,-0.2
Cc1c(C(=O)NCc2ccc(Cl)c(Cl)c2)sc(=O)n1Cc1cccc(F)c1,37.5,0.9,x,-21.1,-2.7,x
CCCCNC1=CC(=O)C(NCCCC)=CC1=O,-2.7,0.6,x,8.7,3.7,x
CC(C)OCCCNc1ncnc2c1[nH]c1ccccc12,-5.4,5.4*,-24.6,x,-17.5,-6.0
Cc1cc(Br)cn2c(Cc3ccccc3)c(-c3ccc(C#N)cc3)nc12,18.0,-0.2,x,x,1.3,x
O=c1c(Cl)c(Cl)cnn1Cc1nnc(-c2ccc(Cl)cc2)o1,22.0,-1.0,-162.0,60.9*,-29.2,x
COc1cc(-c2cc(NC(C)=O)c3ncc(-c4cc(OC)c(OC)c(OC)c4)n3c2)cc(OC)c1OC,3.1,-0.6,x,43.0,66.2*,x
O=C(CSCc1ccc(F)cc1)Nc1ccc(N2CCOCC2)cc1N1CCOCC1,-0.1,-0.1,x,-2.9,4.6,-1.9
COc1ccc(-c2nn(-c3ccccc3)cc2C(=O)Nc2nccs2)cc1,11.3,-0.5,-39.3,20.1,59.0*,-3.9
COc1ccccc1NC(=O)NCC1(N(C)C)CCCCC1,-1.8,0.2,x,x,3.3,0.0
CC(=O)Nc1cccc(-c2ccnc3c2CC(C)(C(=O)NCCc2ccccc2)O3)c1 (centres undefined),-6.5,0.0,x,66.4,2.9,x
O=C(N/N=C/c1cc(Cl)ccc1O)c1ccccc1Br,49.5,1.0,-15.6,27.2,76.6*,-5.7
CC[C@@H]1C(c2ccccc2)=NN(c2ccc(Br)cc2)[C@H]1C(=O)N1CCOC1=O,29.3,0.2,x,1.7,-12.5,x
